# Most compounds without a hit are left out; they make up all but 7.4% or so of the library.
# SMN2 splice enh: qHTS Assay for Enhancers of SMN2 Splice Variant Expression | HEK293 SMN2-luciferase splicing reporter, luminescence, 30-36 h | Potency, µM (highest dose often 46.1 µM), for inactives: at the highest dose activity change, positive = activation, most hits filed as activators | actives 2.8% (n = 210,000) | AID 1458, 2008; further: % of control where 0% means no effect; nearly all actives have a fitted effect of over 55% in size
#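 HEK293 cells carry an SMN2 […]–luciferase reporter in which exon 7 inclusion puts luciferase in frame. Cells were plated 10-12 h before compound addition, then incubated 30-36 h at 37C. ONE-Glo luminescence was read; sodium butyrate at 4.5 mM final served as control.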
# p53 reactivation: qHTS assay for re-activators of p53 using a Luc reporter. H1299 p53-A138V BP100-luciferase reporter, luminescence, 24 h. Potency, µM (series often up to 92.2 µM), inactives show at the top dose activity change, positive = activation, hits mostly activators. actives 0.063% (n = 320,000); further: % of control where 0% means no effect; nearly all actives have a fitted effect of over 45% in size
#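 H1299 (p53-null), stable ts p53-A138V + BP100-Luc; 1000 cells/well, Opti-MEM/10% FBS; cpd 4 pt, 1:5; 24 h, 37 deg C, 5% CO2; detection reagent 10 min RT; luminescence.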
# NPC1 prom act: qHTS Assay for NPC1 Promoter Activators | Huh7 NPC1 promoter luciferase reporter, 24 h | Potency, µM (doses to about 9.22 µM), for inactives: at the highest dose activation, actives largely listed as activators | actives 2.4% (n = 320,000) | AID 485313, 2010; further: % of control where 0% means no effect; nearly all actives have a fitted effect of over 60% in size
#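 Readout is luciferase luminescence, reflecting NPC1 promoter activation in stably transfected Huh7 cells after 24 h compound exposure at 37 °C in reduced-serum medium with 10% FBS.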
# Rab9 promoter act: qHTS Assay for Rab9 Promoter Activators; Huh7 Rab9 promoter-luciferase reporter, luminescence, 24 h; Potency, µM (doses to about 9.22 µM), for inactives: at the highest dose activation, negative = inhibition, hits mostly activators; actives 2.8% (n = 320,000); AID 485297, 2010; further: % of control where 0% means no effect; nearly all actives have a fitted effect of over 60% in size
#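 Cell-based reporter: Huh7 stable for Rab9 promoter-driven luciferase, plated in reduced-serum medium with 10% FBS at 1500 cells/well, compound-treated 24 h at 37 °C, luminescence read after 10 min reagent.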
# ELG1 genotoxic: qHTS screen for small molecules that induce genotoxicity in human embryonic kidney (HEK293T) cells expressing luciferase-tagged ELG1; HEK293T ELG1-luciferase reporter, luminescence, 16 h; Potency, µM (highest dose often 46 µM), without a hit: at the highest dose activity change, positive = activation, usual class: activators; actives 1.3% (n = 330,000); further: % of control where 0% means no effect; nearly all actives have a fitted effect of over 60% in size
#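 After overnight (16 hr) compound treatment at 37 °C, ELG1-luciferase HEK293T cells were lysed with ONE-Glo; luminescence quantified 30 min later at room temperature.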
# FLuc counter: qHTS profiling assay for firefly luciferase inhibitor/activator using purifed enzyme and Km concentrations of substrates (counterscreen for miR-21 project). Luciferin 4-monooxygenase (Photinus pyralis), P08659. purified FLuc, Km substrates, luminescence inhibition. Potency, µM (titrated, usually from 57.5 µM), without a hit: top-dose activity change, negative = inhibition, actives largely listed as inhibitors. actives 6.9% (n = 360,000);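 further: plate controls were vehicle for no effect and reference inhibitor for full effect; nearly all actives have a fitted effect of over 55% in size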
# Target sequence (P08659 whole entry, looked up): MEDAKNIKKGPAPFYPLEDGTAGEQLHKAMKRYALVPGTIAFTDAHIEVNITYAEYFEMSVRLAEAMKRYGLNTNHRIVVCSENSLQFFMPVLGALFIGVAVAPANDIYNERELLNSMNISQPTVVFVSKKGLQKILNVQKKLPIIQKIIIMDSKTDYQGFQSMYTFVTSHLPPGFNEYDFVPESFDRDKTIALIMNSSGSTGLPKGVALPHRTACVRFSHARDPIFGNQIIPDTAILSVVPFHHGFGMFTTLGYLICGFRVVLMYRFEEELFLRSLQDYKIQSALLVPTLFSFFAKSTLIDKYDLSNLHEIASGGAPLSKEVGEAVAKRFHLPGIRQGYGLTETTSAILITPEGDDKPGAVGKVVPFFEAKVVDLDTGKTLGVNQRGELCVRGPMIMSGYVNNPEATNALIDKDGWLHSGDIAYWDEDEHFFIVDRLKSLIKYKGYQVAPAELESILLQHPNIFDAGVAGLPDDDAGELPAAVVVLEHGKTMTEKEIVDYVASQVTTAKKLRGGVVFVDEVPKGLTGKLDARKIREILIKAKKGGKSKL
#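 Purified P. pyralis luciferase, 10 nM final, with Km-level 10 uM D-luciferin and 10 uM ATP in 50 mM Tris acetate pH 7.5, 10 mM Mg acetate, 0.01% Tween-20, 0.05% BSA; 6-point qHTS titration about 60 µM downward; luminescence read.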
# Starred values were filed as active, the others as inactive; ? = inconclusive; · = no result shown; [ ] = dose if it differs, or a comment. The call rests on the fitted dose curve; in most records, active means well fitted curve in the direction sought with a large enough effect; inconclusive means small, poorly fitted or top-dose-only effect, or another doubt; inactive means no such curve, though single readings can be large; an effect the other way counts as inactive or inconclusive. Potency means the concentration at half of the fitted maximal effect.
SMILES,SMN2 splice enh,p53 reactivation,NPC1 prom act,Rab9 promoter act,ELG1 genotoxic,FLuc counter
C=CCN1C(=O)c2ccc(C(=O)N(C)CC(=O)Nc3ccc(Br)cc3C)cc2C1=O,·,0%,-3%,-9%,5%,1%
CCC/C(=N/NC(=O)c1ccc2c(c1)OCO2)c1cccs1,20µM*,?,13%,?,13%,17µM*
CCOC(=O)C(C)Sc1nnc(NC(=O)c2ccc3c(c2)OCO3)s1 (centres undefined),18%,-9%,3%,-5%,13%,17µM*
CN1CCN(NC(=O)c2cc(-c3cccc(Cl)c3)nc3ccccc23)CC1,-39%,0%,-5%,1%,13%,-2%
COc1ccc(-c2cc3ccc(OC(C)C(=O)O)cc3oc2=O)cc1 (centres undefined),·,?,22%,27%,?,27µM*
Cc1[nH]n(-c2ccccc2)c(=O)c1N=Nc1ccc2c(c1)OCCO2,18µM*,8%,?,4µM*,?,6µM*
Oc1ccccc1N=Cc1c(O)ccc2ccccc12,·,9%,-3%,2%,0%,13µM*
CC(C)C[C@@H](CC(=O)N[C@@H](CCCN)CC(=O)N[C@@H]1CCCC[C@H]1C(=O)N[C@H](CC(=O)N[C@@H](CCC(=O)O)CC(=O)O)Cc1c[nH]c2ccccc12)NC(=O)[C@@H]1CCCC[C@H]1N,13%,·,·,·,·,·
COc1ccc(Cn2c(C)nc3ccc([N+](=O)[O-])cc3c2=O)cc1,·,0%,-3%,-2%,-7%,0%
O=C(CSc1nnc(-c2ccccc2Cl)o1)N1CCCc2ccccc21,1%,·,·,·,·,24µM*
CN1C(=CC=C2C=C(I)C(=O)C(I)=C2)C(C)(C)c2ccccc21,·,-4%,-3%,-20%,-5%,21µM*
O=C(Nc1ccccc1C(=O)O)c1cccc(NC(=O)c2ccc(Br)o2)c1,4%,-1%,-2%,2%,1%,19µM*
Clc1ccc(-c2noc(CN3CCCC3)n2)cc1,?,?,?,?,10µM*,19µM*
COC(=O)C(CCSC)Nc1ncnc2onc(-c3ccc(F)cc3)c12 (centres undefined),-9%,·,·,·,·,1%
O=C1OC(c2ccccc2)=C/C1=C/N1CCCCC1,?,?,2.5µM*,2.5µM*,?,6µM*
COc1ccc(Nc2nc(N)nc(CSc3nnc(C)s3)n2)cc1,22µM*,?,26%,?,?,27µM*
COc1ccc2nc(-c3ccc(Cl)cc3)cc(C(=O)O)c2c1,·,9%,2%,1%,8%,8.5µM*
O=C1c2ccccc2C(=O)N1c1ccc(-c2nc3ccccc3o2)cc1,·,8%,?,4.5µM*,10%,?
O=[N+]([O-])c1cccc(-c2ccc(SCc3cccnc3)nn2)c1,8%,?,7%,?,5%,?
COc1ccc(CNc2ncc(-c3cccc([N+](=O)[O-])c3)n2C)c(OC)c1OC,·,·,-6%,-10%,-5%,4%
Nc1c(C(=O)c2ccccc2)sc2nsc(SCCN3CCOCC3)c12,·,18%,?,?,9%,21µM*
COC(=O)CC1C(=O)NCCN1Cc1cn(-c2ccc(C)cc2)nc1-c1cccc(C)c1 (centres undefined),·,2%,2%,-3%,-3%,17µM*
CN(C)c1ccc(C(=O)Nc2cccc(-c3nc4cccnc4s3)c2)cc1,·,·,·,·,·,2%
CC(=O)Nc1cc(C(=O)OCC(=O)c2ccc(Cl)cc2Cl)ccc1C,-7%,8%,-3%,2%,-1%,2.4µM*
CCOc1ccc(OCC)c(Nc2nc3ccc(Cl)cc3n3cnnc23)c1,5%,·,·,·,·,-1%
O=C(CCC(=O)N1CCOCC1)NCc1cccc(C(F)(F)F)c1,·,-7%,-1%,1%,0%,1%
O=c1cc(O)cc(/C=C/c2ccc(O)c(O)c2)o1,?,·,2%[46.1 µM],-1%[46.1 µM],·,·
